# Measured values as given in PubChem BioAssay AID1224855 (National Center for Advancing Translational Sciences (NCATS), 2016).
# Records with an inconclusive call do not appear. Values without a mark were called inactive. Calls of active or inactive are those of the source. Calls follow the shape of the dose curve; as a rule, active = well fitted inhibition curve with a large enough effect; inconclusive = small, poorly fitted or top-dose-only effect; inactive = no such curve, though single readings can be large or run the other way.
# Assay: Confirmation assay for measurement of the activity of small molecule inhibitors on Zika virus induced Caspase-3 activity in human iPSC derived neural progenitor cells (hNPCs)
# Settings: hNPC ZIKV-induced caspase-3/7, Caspase-Glo luminescence, 6 h; series mostly up to 46.1 µM; activity, negative = inhibition: at the top concentration
# From the text: National Center for Advancing Translational Sciences [NCATS] Johns Hopkins University School of Medicine Florida State University Assay Overview: Increase in the Caspase-3 activity indicates an activation of apoptosis cell death pathway caused by Zika virus infection in certain types of neuronal cells including human neural progenitor cells (hNPCs), astrocytes, and astrocytoma cell line (SNB-19). This cell-based caspase-3 activity assay measures the increased caspase-3 activity in the human iPSC derived neural progenitor cells (hNPCs) after a 6-hour Zika virus infection with a luminescence readout. A decrease in the luminescence signal in this assay by small molecule treatment indicates an inhibitory effect of that small molecule on the Zika virus induced caspase-3 activity that may correlate with its effect on reduction of Zika virus caused cell death.
# Assay Protocol Summary: The medium for hNPCs consists of DMEM/F12, N2 supplement (ThermoFisher, Cat.# 17502048), NEAA (ThermoFisher, Cat. # 11140050), 2 ug/ml heparin, 2 uM cyclopamine, and B27 (ThermoFisher, Cat. # 17504044). A Caspase-Glo 3/7 assay kit (catalog number G8092; Promega, Madison, WI) was used to detect caspase-3 activity induced by Zika virus infection in human cells. The reagent mixture was reconstituted as described in the protocol from the manufacturer. Polystyrene tissue culture treated and PDL coated white plates were obtained from Greiner Bio-One (Monroe, NC). Cells were seeded in 384- or 1536-well assay plates and cultured at 37 C with 5% CO2 for 16 to 20 hours. The typical cell seeding density in the 1536-well plate assay is 350 cells/well in 3 ul medium for hNPCs in tissue culture treated plates. Compounds were added to cells and incubated for one hour before addition of ZIKV solution to cells (2 FFU/cell). After incubation at 37 C with 5% CO2 for 6 hours, the reagent mixture of Caspase-Glo 3/7 assay kit was added to each well, followed by incubation at room temperature for 30 minutes. The luminescence intensity of the assay plates was measured using a ViewLux plate reader (PerkinElmer). Data were normalized by using the cell-containing wells without ZIKV as a negative control (0% induction of caspase 3/7 activity) and wells containing ZIKV infected cells (Caspase-3 activity induced) as a positive control (100% induction of caspase 3 activity). The percentage inhibitions of the increased Caspase-3 activity by small molecule inhibitors were then calculated.
Structure (SMILES),"activity, negative = inhibition",Potency
Oc1ccc([C@H]2CNCc3c2ccc(O)c3O)cc1O,-7.08%,
COP(=S)(OC)SCN1C(=O)c2ccccc2C1=O,-12.9%,
CC(C)[N+](C)(CCC(C(N)=O)(c1ccccc1)c1ccccc1)C(C)C,5.49%,
CC[n+]1c(-c2ccccc2)c2cc(N)ccc2c2ccc(N)cc21,3.42%,
COc1cccc2c1C(=O)c1c(O)c3c(c(O)c1C2=O)C[C@@](O)(C(=O)CO)CC3OC1CC(N2CCOC(OC)C2)C(O)C(C)O1 (some centres undefined),37.9%,
CC(C)N[C@@H]1CCn2c(=O)[nH]c3cccc(c32)[C@@H]1O,-9.33%,
O=S(=O)(CC1CS1)c1ccc(Oc2ccccc2)cc1 (centres undefined),38.7%,
COC1(CS(=O)c2ccccc2)CCN(CCc2c[nH]c3ccc(F)cc23)CC1 (centres undefined),6.59%,
O=C1C=CC[C@@H]2[C@H]3CCCN4CCC[C@@H](CN12)[C@@H]34,25.5%,
O=C1CCC[C@@H]2[C@H]3CCCN4CCC[C@@H](CN12)[C@@H]34,34.5%,
CC(C)[C@H]1C(=O)N[C@H](CO)Cc2c[nH]c3cccc(c23)N1C,-5.61%,
O=C(Nc1ccc(Br)cc1)c1cc(Br)cc(Br)c1O,,13.8 µM (active)
O=c1c2ccccc2[se]n1-c1ccccc1,,7.74 µM (active)
CC(O)CN1CCN(CC(=O)[O-])CCN(CC(=O)[O-])CCN(CC(=O)[O-])CC1.[Gd+3] (centres undefined),6.07%,
